The structures appear in SMILES notation. Values joined by “and” are separate entries in the source; they are usually repeats but may differ in a detail not shown here. Identical values can stand only once. Results filed as inconclusive are left out. A number with no mark means an inactive call. Calls come from the whole dose curve; as a rule, active = well fitted cell-killing curve with a large enough effect in the repeat runs; inconclusive = weak or mixed curves; inactive = flat fitted curve, though single readings scatter.

In PubChem BioAssay (NCATS) one finds max response data, which are given here for 31 molecules.
% is set by controls: 0 for no effect and ±100 for the full control effect.

The experiment can be described thus: qHTS assay for small molecule agonists of the antioxidant response element (ARE) signaling pathway measured by Nrf2-dependant transcriptional activity - cell viability counter screen (AID 720653). Conditions: ARE-bla HepG2 viability, CellTiter-Glo ATP luminescence, 16 h; stronger effect = lower value. The procedure, abridged:
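ARE-bla HepG2 cells (2,000/well) rested 5 hrs at 37C/5% CO2, then exposed to compounds in DMSO for 16 hrs. Viability was read in the same wells as intracellular ATP by luminescence, 30 min at room temperature after reagent addition.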
As for `Cc1c(N(C)C)c(=O)n(-c2ccccc2)n1C`, the max response was -0.437% and -7.96%.
`COC(=O)c1ccc(O)cc1`: the max response is -3.37%.
The value for `CCCCCC(N)=O` was -1.07%; that for `CCCCOC(=O)c1ccc(N)cc1` was -19.9%; that for `O=C(O)CCCCC1CCSS1` (stereo unspecified) was 10.3% and -9.69%.
The value for `CCCCCCCC(=O)OCC(COC(=O)CCCCCCC)OC(=O)CCCCCCC` was 1.9%; that for `CCCC(O)C(CC)CO` (stereo unspecified) was 0.4%; that for `O=C1C(c2[nH]c3ccccc3c2O)=Nc2ccccc21` was -0.733%.
Then `Cc1cccc(Nc2ccccc2C(=O)O)c1C`, with -4.01%; and `CC(=O)OCC(COC(C)=O)OC(C)=O`, with -0.23% and 1.03%; and `FC(F)(F)C(Cl)Br` (stereo unspecified), with -1.89%.
Regarding `O=C(OOC(=O)c1ccccc1)c1ccccc1`, the max response was -11.2%.
The value for `C=CCNC(N)=S` was 0.701%.
Then `CC[N+](CC)(CC(=O)Nc1c(C)cccc1C)Cc1ccccc1`, with -0.181%; and `CCN(CC)C(=O)c1cccc(C)c1`, with -1.02% and 2.48%; and `Cc1cc(C)nc(NS(=O)(=O)c2ccc(N)cc2)n1`, with -4.69% and 1.65%.
The value for `O=C(c1ccccc1)C(O)c1ccccc1` (stereo unspecified) was -4.04% and -7.26%; that for `COc1ccc(O)cc1` was -1.63%; that for `Cc1c(C(=O)NCCO)[n+](=O)c2ccccc2n1[O-]` was -7.99%.
Take `CC(=O)Nc1cccc(O)c1`: the max response was 3.22%.
For the molecule `CC(=O)Nc1ccccc1`, the max response is -3.41%.
Then `OC[C@@H](O)[C@@H](O)[C@H](O)[C@H](O)CO`, with -1.54%; and `Cc1ccc(C(C)C)c(O)c1`, with -4.59%.
The value for `CC(C)=CCC/C(C)=C/CO` was 4.56%; that for `CC1CC(OC(=O)c2ccccc2O)CC(C)(C)C1` (stereo unspecified) was 0.684%.
The value for `Cc1cc(O)cc(C)c1Cl` was 0.227%; that for `CC(=O)Nc1ccc(C(=O)O)cc1` was -5.69%; that for `CC(=O)NS(=O)(=O)c1ccc(N)cc1` was -11.8%.
As to `CCCCCCCCCCCCCCCCCCO`, the max response was 2.19%.
Then `Nc1ccc(S(=O)(=O)c2ccc(N)cc2)cc1`, with -3.28% and -10.9%.
Take `Cc1cc(=O)[nH]c(=S)[nH]1`: the max response is 1.24%.
